# Screening results: PubChem BioAssay, National Center for Advancing Translational Sciences (NCATS)
# Tb PFK inh: qHTS Assay to Find Inhibitors of T. brucei phosphofructokinase; ATP-dependent 6-phosphofructokinase (Trypanosoma brucei brucei), O15648; T. brucei PFK, ADP-Glo luminescence; Potency, µM (series often up to 57.5 µM), without a hit: top-dose activity, negative = inhibition, usual class: inhibitors; actives 0.17% (n = 330,000); AID 485367, 2010;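 note: potency is the fitted concentration of half-maximal effect; 0% = uninhibited 1x PFK enzyme wells and -100% = no-enzyme wells; nearly all actives have a fitted effect of over 60% in size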
#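 PFK 1.25 nM, F6P 0.5 mM, ATP 0.1 mM, 0.1 M TEA pH 8.0, 5 mM MgCl2, 0.01% Tween20, 0.1% BSA; 45 min RT. ADP-Glo readout. qHTS titration up to 57 uM; curves fitted, compounds curve-classed.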
# RXFP1 antagonist: qHTS Assay for Antagonists of the Relaxin Receptor RXFP1 | HEK293-RXFP1, relaxin-stimulated cAMP HTRF, 30 min; active compounds read low | activity change, negative = inhibition, % at 57.5 µM | actives 0.59% (n = 350,000) | Relaxin receptor 1 (Homo sapiens), Q9HBX9;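 active = activity change of -60% or lower, but not beyond a set lower limit; inconclusive = change between -60% and -40%, or beyond the set limit; inactive = change above -40%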; note: % is set by controls: 0 for no effect and ±100 for the full control effect
# Target sequence (Q9HBX9 whole entry, looked up): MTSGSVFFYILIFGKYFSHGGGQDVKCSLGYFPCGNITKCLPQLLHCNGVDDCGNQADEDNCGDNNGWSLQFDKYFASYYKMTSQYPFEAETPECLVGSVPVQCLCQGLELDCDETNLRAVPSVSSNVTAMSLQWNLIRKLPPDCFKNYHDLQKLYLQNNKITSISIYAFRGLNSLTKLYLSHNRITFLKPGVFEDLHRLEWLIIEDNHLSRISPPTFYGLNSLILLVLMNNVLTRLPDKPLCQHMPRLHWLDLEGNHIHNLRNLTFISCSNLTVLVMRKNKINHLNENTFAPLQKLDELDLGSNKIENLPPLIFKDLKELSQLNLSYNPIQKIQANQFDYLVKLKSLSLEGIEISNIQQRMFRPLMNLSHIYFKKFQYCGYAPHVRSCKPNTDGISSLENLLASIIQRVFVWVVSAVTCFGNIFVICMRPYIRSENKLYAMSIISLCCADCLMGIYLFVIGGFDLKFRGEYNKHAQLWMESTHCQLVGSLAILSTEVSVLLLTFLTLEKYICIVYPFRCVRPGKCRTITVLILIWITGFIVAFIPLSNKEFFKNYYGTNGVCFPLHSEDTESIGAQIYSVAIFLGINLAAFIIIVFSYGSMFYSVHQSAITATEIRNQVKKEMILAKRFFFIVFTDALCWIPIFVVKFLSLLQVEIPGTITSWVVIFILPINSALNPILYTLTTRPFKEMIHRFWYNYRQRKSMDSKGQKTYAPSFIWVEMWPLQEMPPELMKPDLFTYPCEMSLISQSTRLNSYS
# gsp antagonist: qHTS for Antagonists of gsp, the Etiologic Mutation Responsible for Fibrous Dysplasia/McCune-Albright Syndrome: qHTS; gsp-mutant cells, cAMP HTRF, 30 min; Potency, µM (series often up to 76.9 µM), without a hit: at the top dose activity change, negative = inhibition, hits mostly inhibitors; actives 0.4% (n = 340,000); calls by dose curve; cell line not stated here;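 note: intracellular cAMP measured with PDE inhibitor Ro 20-1724 present during compound exposure; potency is the fitted concentration of half-maximal effect; % is set by controls: 0 for no effect and ±100 for the full control effect; nearly all actives have a fitted effect of over 65% in size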
#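 Cells in G418 medium, seeded 16-24 h, 37C; buffer exchange to DPBS + 1 mM CaCl2, 0.5 mM MgCl2, 0.05% BSA; cpds in DMSO + […] (300 uM stock), 30 min 37C; HTRF cAMP detection.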
# RXFP1 agonist: qHTS Assay for Agonists of the Relaxin Receptor RXFP1. Relaxin receptor 1 (Homo sapiens), Q9HBX9. HEK293T-RXFP1 cAMP TR-FRET, 30 min; response scale: percent of porcine relaxin response, buffer zero. Potency, µM (doses to about 57.5 µM), for inactives: top-dose activation, actives largely listed as activators. actives 0.3% (n = 370,000). AID 2676, 2010; note: potency is the fitted concentration of half-maximal effect; % is set by controls: 0 for no effect and ±100 for the full control effect; nearly all actives have a fitted effect of over 60% in size
#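 HEK293T cells stably expressing RXFP1 were pretreated with the PDE4 inhibitor Ro 20174, exposed to compounds for 30 min at 37C, lysed, and cAMP was read by TR-FRET. Data normalized to buffer (basal) and 29 nM porcine relaxin (100%).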
# p53 reactivation: qHTS assay for re-activators of p53 using a Luc reporter | H1299 p53-A138V BP100-luciferase reporter, luminescence, 24 h | Potency, µM (titrated, usually from 92.2 µM), for the others: at the highest dose activity change, positive = activation, hits mostly activators | actives 0.063% (n = 320,000); note: potency is the fitted concentration of half-maximal effect; % of control where 0% means no effect; nearly all actives have a fitted effect of over 45% in size
#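 p53-null H1299 cells stably carrying temperature-sensitive p53-A138V and a BP100-luciferase reporter were pinned with compounds (4-point, 1:5 series) and held 24 hrs at 37 deg C. Luminescence was read 10 min after detection reagent.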
# gsp agonist: qHTS for Agonist of gsp, the Etiologic Mutation Responsible for Fibrous Dysplasia/McCune-Albright Syndrome: qHTS; gsp mutant cells, cAMP HTRF, 30 min; Potency, µM (series often up to 76.9 µM), for the others: at the top dose activation (cAMP increase), usual class: activators; actives 0.13% (n = 340,000); active = well fitted activation curve with a large enough effect; inconclusive = small, poorly fitted or top-dose-only effect, or another doubt; inactive = no such curve, though single readings can be large or run the other way; cell line not stated here;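 note: phosphodiesterase inhibitor Ro 20-1724 added with compounds to block cAMP breakdown; potency is the fitted concentration of half-maximal effect; nearly all actives have a fitted effect of over 60% in size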
#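 Cells in DMEM/10% FBS with G418 were pretreated with compounds in DMSO plus […] (300 uM stock) for 30 min at 37C. cAMP was measured by HTRF (cAMP-d2 plus anti-cAMP antibody-K) after 30 min at room temperature.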
# * marks the source's active call; other numbers are inactive results; ? = inconclusive; · = no result given; [ ] = dose if it differs, or a comment. Compounds with a hit are over-represented: about 1.1% of the library has one in this group of screens. Unless noted, calls come from the whole dose curve; as a rule, active = well fitted curve in the direction sought with a large enough effect; inconclusive = small, poorly fitted or top-dose-only effect, or another doubt; inactive = no such curve, though single readings can be large; an effect the other way counts as inactive or inconclusive.
SMILES,Tb PFK inh,RXFP1 antagonist,gsp antagonist,RXFP1 agonist,p53 reactivation,gsp agonist
CCOC(=O)NC1(Nc2ccc(Cl)cn2)Oc2ccccc2O1,?,·,·,4%,?,·
CO[C@@H]1[C@@H](OC)[C@H](C)[C@@](O)(CC(=O)O)O[C@H]1[C@H](C)[C@H]1O[C@@]2(CC[C@@](C)([C@H]3CC[C@@](C)([C@@H]4O[C@@H]([C@H]5O[C@](C)(O)[C@H](C)C[C@@H]5C)C[C@@H]4OC4C[C@H](OC)[C@@H](OC)[C@H](C)O4)O3)O2)C[C@H](O)[C@H]1C (stereo partly specified),·,-66*,·,·,·,·
CCN(Cc1nc2ccccc2c(=O)[nH]1)C(=O)c1cccc(OCc2c(C)noc2C)c1,0%,-9,-7%,1%,-4%,-47%
COc1ccc(OC)c(-c2csc(NC(=O)C3COc4ccccc4O3)n2)c1 (stereo unspecified),1%,2,-14%,-1%,-2%,-14%
O=C1c2cccnc2C(=O)N1Cc1ccc(F)cc1S(=O)(=O)NCc1ccco1,2%,16,4%,25µM*,9%,?
CN(CC(=O)OCC(=O)NCc1ccccc1)S(=O)(=O)c1ccc(F)cc1,2%,-5,?,-3%,-7%,-1%
Cn1cc(CNC(=O)c2cc(-c3ccccc3)nc3ccc(Br)cc23)cn1,-1%,1,4%,?,3%,29%[15.4 µM]
CC(C(=O)O)N1C(=O)/C(=C/C=C/c2ccco2)SC1=S (stereo unspecified),3µM*,-9,2%,-1%,3%,33%
CCOc1ccccc1C(N)=O,·,13,1%,·,·,·
Cc1ccc2nc(N/C(=N/S(=O)(=O)c3ccc(F)cc3)c3ccccc3)sc2c1,-4%,9,25µM*,-1%,0%,3%
O=C(CN1C(=O)c2cccnc2Oc2ccc(Cl)cc21)N1CCCCCC1,-2%,1,-1%,0%,-3%,-36%
CCC(CC)NC(=O)CC(c1ccccc1)c1ccccc1,1%,-1,1%,1%,-1%,37%
COc1ccc(NC(=O)Cn2c(=O)n(Cc3ccccc3Cl)c(=O)c3cc(OC)c(OC)cc32)cc1OC,·,·,·,25µM*,·,·
CCOC(=O)C1CCN(C(=O)c2ccc(N(C)S(C)(=O)=O)cc2)CC1,0%,11,6%,1%,0%,16%
CCCC(=O)Nc1nc2ccc(NC(=O)c3ccc(Br)o3)cc2s1,-1%,-19,-12%,0%,1%,-11%
CC(=O)c1ccc(Nc2cc(C)nc3ncnn23)cc1,0%,11,0%,12%,·,4%[15.4 µM]
COc1cccc(C(=O)Nc2ccccc2N2CCN(C(=O)c3ccccc3)CC2)c1,-1%,-8,25µM*,·,-6%,6%
COc1ccc(NC(=O)CCCc2nnc3n(C)c(=O)c4sccc4n23)cc1,1%,4,10%,16µM*,-10%,?
Cc1csc(NC(=O)Cc2ccccc2Cl)n1,-1%,-14,0%,4%,17%,?
CCCc1ccc2oc(C(=O)NCCc3cnn(C)c3)c(C)c2c1,-11%,?,-14%,3%,13%,-4%
Cc1nn(C)c(C)c1N1C(=O)c2cccc3c(N)ccc(c23)C1=O,1%,1,3%,7%,1%,?
COc1ccc(NC(=O)CSCC(=O)Nc2ccc(S(=O)(=O)N3CCCCC3)cc2)cc1,1%,-64*,-5%,1%,13%,20%[15.4 µM]
CCc1ccc(C2c3c(-c4ccccc4O)n[nH]c3C(=O)N2Cc2ccncc2)cc1 (stereo unspecified),·,-83*,·,-1%,·,·
CC(C)=CCNc1ncnc2c1ncn2[C@@H]1O[C@H](CO)[C@@H](O)[C@H]1O,·,15,·,·,·,·
